Laboratory results: PubChem BioAssay (NCATS)
Several values for one entry are separate records, joined by “and”; a condition that tells them apart may be missing. Equal values may be shown once. Inconclusive results are not listed. Activity calls are given as the source filed them. Calls come from the whole dose curve; as a rule, active = well fitted inhibition curve with a large enough effect; inconclusive = small, poorly fitted or top-dose-only effect; inactive = flat fitted curve, though single readings scatter.

Legend:
[1] = system: CRL-7250; experiment: Cytotoxic Profiling of Annotated Libraries Using Quantitative High-Throughput Screening (AID 1296008); conditions: Five cell lines viability, CellTiter-Glo ATP luminescence, 48-72 h; max response: stronger effect = lower value
In short: (§1)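 Cells exposed to compounds for 48 or 72 hr at 37 degrees Celsius. Viability read as ATP-coupled luminescence with CellTiter-Glo after 10 min at room temperature.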

[2] = system: HEK293; experiment: as above; conditions: Five cell lines viability, CellTiter-Glo ATP luminescence, 48-72 h; max response: stronger effect = lower value
In short: as §1

[3] = system: HaCat; experiment: as above; conditions: Five cell lines viability, CellTiter-Glo ATP luminescence, 48-72 h; max response: stronger effect = lower value
In short: as §1

[4] = system: KB-3-1; experiment: as above; conditions: Five cell lines viability, CellTiter-Glo ATP luminescence, 48-72 h; max response: stronger effect = lower value
In short: as §1

[5] = system: NIH3T3; experiment: as above; conditions: Five cell lines viability, CellTiter-Glo ATP luminescence, 48-72 h; max response: stronger effect = lower value
In short: as §1

[6] = system: HACAT; experiment: qHTS assay to identify novel small-molecules to repurpose for Merkel cell carcinoma treatment (AID 1296009); conditions: MCC and control cell lines, CellTiter-Glo viability, 72 h; at 44.8 µM (top of the series) unless noted
In short: (§2)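 Cells were treated for 72 hr at 37 degree celsius with compounds in 8- or 11-point dose response. Viability was read by CellTiter-Glo luminescence, normalized to no-cell (cytotoxicity) and DMSO controls.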

[7] = system: HEK293T; experiment: as above; conditions: MCC and control cell lines, CellTiter-Glo viability, 72 h; at 44.8 µM (top of the series) unless noted
In short: as §2

[8] = system: MCC-13; experiment: as above; conditions: MCC and control cell lines, CellTiter-Glo viability, 72 h; series mostly up to 46 µM
In short: as §2

[9] = system: MCC-26; experiment: as above; conditions: MCC and control cell lines, CellTiter-Glo viability, 72 h; series mostly up to 46 µM
In short: as §2

[10] = system: MKL-1; experiment: as above; conditions: MCC and control cell lines, CellTiter-Glo viability, 72 h; series mostly up to 46 µM
In short: as §2

[11] = system: MKL-2; experiment: as above; conditions: MCC and control cell lines, CellTiter-Glo viability, 72 h; series mostly up to 46 µM
In short: as §2
% is set by controls: 0 for no effect and ±100 for the full control effect; potency is the fitted concentration of half-maximal effect.
Note: nearly all actives have a fitted effect of over 60% in size.

O=C(Oc1ccccc1)c1ccccc1O
inactive: outcome [1] | outcome [2] | outcome [3] | max response [4] -0.601% | max response [5] 3.3% | outcome [6] | outcome [7] | Potency [8] | Potency [9] | Potency [10] | Potency [11]

N[C@@H](Cn1ccc(=O)c(O)c1)C(=O)O
inactive: max response [1] -0.877% | max response [2] -0.669% | outcome [3] | max response [4] 7.53% | max response [5] 0.301% | outcome [6] inactive [at 4.96 µM]

O=C(Oc1ccccc1)c1cccc(C(=O)Oc2ccccc2)c1
inactive: max response [1] -12.1% | max response [2] 3.23% | outcome [3] | max response [4] -6.63% | max response [5] -5.12% | outcome [6] inactive [at 92 µM] | Potency [8] | Potency [9] | Potency [10] | Potency [11]

CO/N=C(/C(=O)N[C@@H]1C(=O)N2C(C(=O)OCOC(=O)C(C)(C)C)=C(C)CS[C@H]12)c1csc(N)n1
inactive: outcome [1] | max response [2] 4.75% | outcome [3] | max response [4] -4.57% | max response [5] 0.923% | outcome [6] | Potency [8] | Potency [9] | Potency [10]

CC(=O)Nc1c(I)c(NC(C)=O)c(I)c(C(=O)O)c1I
inactive: max response [1] 2.5% | max response [2] 2.17% | outcome [3] | max response [4] -3.56% | max response [5] 4.63% | outcome [6] | Potency [8] | Potency [9] | Potency [10] | Potency [11]

Oc1ccc(CCNCCCCCCNCCc2ccccc2)cc1O
inactive: max response [1] -8.57% | outcome [3] | max response [4] -20.6% | max response [5] -5.45% | outcome [6] | Potency [8] | Potency [9]
active: Potency [2] 23.7 µM | Potency [10] 2.11 µM | Potency [11] 0.596 µM

CCCCCC[C@@H](CCC)C(=O)O
inactive: max response [1] -4.37% | outcome [2] | outcome [3] | max response [4] -12.3% | outcome [5] | outcome [6] | outcome [7] | Potency [8] | Potency [9] | Potency [10] | Potency [11]

O=C(CCCCCCCCC#CI)Oc1ccccc1
inactive: max response [1] 1.88% | outcome [2] | outcome [3] | outcome [4] | max response [5] 0.745% | outcome [6] | outcome [7] | Potency [8] | Potency [9]
active: Potency [10] 13.3 µM | Potency [11] 9.44 µM

C[C@@H](C1=C(CCN(C)C)Cc2ccccc21)c1ccccn1
inactive: outcome [1] | max response [2] -25.1% | outcome [3] | max response [4] -6.09% | max response [5] 1.99% | outcome [6] | Potency [8] | Potency [9] | Potency [10] | Potency [11]

CSc1ccc(/C=C2/C(C)=C(CC(=O)O)c3cc(F)ccc32)cc1
inactive: outcome [1] | max response [2] 0.521% | outcome [3] | max response [4] -18.2% | max response [5] -3.24% | outcome [6] | Potency [8] | Potency [9] | Potency [10] | Potency [11]

CCC(C(=O)NC(=O)NC(C)=O)c1ccccc1 (stereo not given)
inactive: max response [1] 2.16% | max response [2] -0.744% | outcome [3] | max response [4] 0.82% | max response [5] -7.72% | outcome [6] | Potency [8] | Potency [9] | Potency [10] | Potency [11]

CC(C)(C)c1nnc(NS(=O)(=O)c2ccccc2)s1
inactive: max response [1] 4.99% | outcome [2] | outcome [3] | max response [4] 3.82% | max response [5] 1.08% | outcome [6] | outcome [7] | Potency [8] | Potency [9] | Potency [10] | Potency [11]

Cc1ccc(/C=N/n2c(-c3ccccc3)csc2=S)cc1
inactive: max response [1] -8.42% | max response [2] 1.19% | outcome [3] | max response [4] -9.01% | max response [5] -3.86% | outcome [6] | Potency [8] | Potency [9] | Potency [10]

O=C(O)/C=C(\CC(=O)O)C(=O)O
inactive: max response [1] 4.3% | outcome [2] | outcome [3] | max response [4] -12.2% | outcome [5] | outcome [6] | outcome [7] | Potency [8] | Potency [9] | Potency [10] | Potency [11]

COc1ccccc1N1CCN(CCN2C(=O)CC3(CCCC3)CC2=O)CC1
inactive: max response [1] -8.79% | outcome [2] | outcome [3] | max response [4] 1.39% | outcome [5] | outcome [6] | outcome [7]

Oc1ccccc1
inactive: max response [1] -1.94% | max response [2] -1.05% | outcome [3] | max response [4] -6.38% | max response [5] 3.74% | outcome [6] | Potency [8] | Potency [9] | Potency [10] | Potency [11]

COc1cc(C=O)ccc1O
inactive: max response [1] -1.68% | max response [2] -1.3% | outcome [3] | max response [4] -6.73% | max response [5] -0.279% | outcome [6] | Potency [8] | Potency [9] | Potency [10] | Potency [11]

CC(=O)Nc1ccc(S(=O)(=O)Nc2cc(C)on2)cc1
inactive: max response [1] -2.31% | max response [2] 4.22% | outcome [3] | max response [4] -4.05% | outcome [5] | outcome [6] | Potency [8] | Potency [9] | Potency [10] | Potency [11]

CC(=O)OCC(=O)[C@@]1(O)[C@H](OC(C)=O)C[C@H]2[C@@H]3CCC4=CC(=O)C=C[C@]4(C)[C@@]3(F)[C@@H](O)C[C@@]21C
inactive: outcome [1] | outcome [2] | outcome [3] | max response [4] 1.08% | outcome [5] | outcome [6] | outcome [7] | Potency [8] | Potency [9] | Potency [10] | Potency [11]

CC(C)(C)C(=O)OCOC(=O)C1N2C(=O)CC2S(=O)(=O)C1(C)C (stereo not given)
inactive: max response [1] -2.99% | outcome [2] | outcome [3] | max response [4] -11.8% | max response [5] 2.05% | outcome [6] | outcome [7] | Potency [8] | Potency [9] | Potency [10] | Potency [11]

CC(C)N(CCC(=O)c1ccc2ccccc2c1)Cc1ccccc1
inactive: max response [1] -24.3% | max response [2] -116% | outcome [3] inactive; activator | max response [4] -5.46% | outcome [6] inactive; activator
active: Potency [5] 10.3 µM

C[C@@H](O[C@H]1OCCN(Cc2n[nH]c(=O)[nH]2)[C@H]1c1ccc(F)cc1)c1cc(C(F)(F)F)cc(C(F)(F)F)c1
inactive: max response [1] 4.27%

N=C(N)c1ccc(OCCCOc2ccc(C(=N)N)cc2)cc1
inactive: max response [1] 2.23% | outcome [3] | max response [4] -29% | outcome [5] | outcome [6] | Potency [8] | Potency [9] | Potency [10] | Potency [11]
active: Potency [2] 7.5 µM

CCO[C@H](Cc1ccc(OCCc2ccc(OS(C)(=O)=O)cc2)cc1)C(=O)O
inactive: max response [1] -4.09% | max response [2] -6.35% | outcome [3] | max response [4] -10.5% | max response [5] -1.31% | outcome [6] | Potency [8] | Potency [9] | Potency [10] | Potency [11]

O=C(O)c1[nH]n(-c2ccc(S(=O)(=O)O)cc2)c(=O)c1N=Nc1ccc(S(=O)(=O)O)cc1
inactive: max response [1] 0.833% | max response [2] 1.51% | outcome [3] | max response [4] 3.04% | max response [5] -0.37% | outcome [6] | Potency [8] | Potency [9] | Potency [10] | Potency [11]

Brc1ccc([C@H]2CN3CCSC3=N2)cc1
inactive: max response [1] -3.15% | max response [2] 3.24% | max response [3] -7.1% | max response [4] 5.27% | outcome [5]

CC(=O)[C@H]1CC[C@H]2[C@@H]3C=CC4=CC(=O)CC[C@@]4(C)[C@@H]3CC[C@]12C
inactive: max response [1] -2.73% and 1.98% | max response [2] -2.74% | max response [3] -26.7% | outcome [3] | max response [4] -2.29% | max response [5] -20.6% and 1.55% | outcome [6] | Potency [8] | Potency [9] | Potency [10] | Potency [11]

Cc1cccc(C)c1NC(=O)c1cc(S(N)(=O)=O)c(Cl)cc1O
inactive: outcome [1] | outcome [2] | outcome [3] | max response [4] -20.9% | max response [5] -1.69% | outcome [6] | outcome [7] | Potency [8] | Potency [9] | Potency [10] | Potency [11]

CCOC(=O)NNc1ccc(N(CC)CC(C)O)nn1 (stereo not given)
inactive: max response [1] 2.28% | outcome [2] | outcome [3] | max response [4] -6.42% | max response [5] 4.97% | outcome [6] | outcome [7] | Potency [8] | Potency [9] | Potency [10]

C[N+]1(C)CCC(OC(=O)C(O)(c2ccccc2)C2CCCC2)C1 (stereo not given)
inactive: max response [1] 2.29% | max response [2] -9.88% | outcome [3] | max response [4] -6.32% and -2.46% | max response [5] -0.313% | outcome [6] | Potency [8] | Potency [9] | Potency [10] | Potency [11]

CC(=O)N(CC(O)CO)c1c(I)c(C(=O)NCCO)c(I)c(C(=O)NCC(O)CO)c1I (stereo not given)
inactive: max response [1] -7.11% | max response [2] 2.15% | outcome [3] | max response [4] -13% | outcome [5] | outcome [6] | Potency [8] | Potency [9] | Potency [10] | Potency [11]

CN(C(=O)C(Cl)Cl)c1ccc(OC(=O)c2ccco2)cc1
inactive: max response [1] 4.42% | max response [2] -3.53% | outcome [3] | max response [4] -7.7% | max response [5] 1.4% | outcome [6] | Potency [8] | Potency [9] | Potency [10] | Potency [11]

CO[C@@]1(NC(=O)CSC[C@@H](N)C(=O)O)C(=O)N2C(C(=O)O)=C(CSc3nnnn3C)CS[C@@H]21
inactive: max response [1] 1.25% | outcome [2] | outcome [3] | max response [4] -3.72% | max response [5] -3.38% | outcome [6] | outcome [7] | Potency [8] | Potency [9] | Potency [10] | Potency [11]

CC(=O)N[C@@H](CCC(N)=O)C(=O)O
inactive: max response [1] -5.46% | outcome [2] | outcome [3] | max response [4] -6.88% | max response [5] -1.83% | outcome [6] | outcome [7] | Potency [8] | Potency [9] | Potency [10] | Potency [11]

O=C(O)[C@H](O)[C@@H](O)[C@H](O[C@@H]1O[C@H](CO)[C@H](O)[C@H](O)[C@H]1O)[C@H](O)CO
inactive: max response [1] -2.55% | outcome [2] | outcome [3] | max response [4] -11.9% | max response [5] -0.868% | outcome [6] | outcome [7] | Potency [8] | Potency [9] | Potency [10] | Potency [11]

COc1cc(C(=O)NC2CCCNC2)cc(OC)c1OC (stereo not given)
inactive: max response [1] 1.65% | max response [2] -8.29% | outcome [3] | max response [4] -17.2% | max response [5] 4.73% | outcome [6] | Potency [8] | Potency [9] | Potency [10] | Potency [11]
